Compounds with a hit are over-represented: about 15% of the library has one in this group of screens.
Pf growth 96h = Primary qHTS for delayed death inhibitors of the malarial parasite plastid, 96 hour incubation. P. falciparum luciferase reporter growth, 96 h. Potency, µM (top dose mostly 28.7 µM), for inactives: top-dose activity change, negative = inhibition, hits mostly inhibitors. 320,000 tested, 6.9% active. AID 504834, 2011; further: potency means the concentration at half of the fitted maximal effect; on the % scale 0 is the no-effect control and ±100 the full control effect
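Erythrocytes infected with luciferase-expressing P. falciparum were dispensed at 2% hematocrit and 0.05% parasitemia (final), then incubated with compounds 96 hours at 37 C in 5% CO2. Luminescence after detection reagent addition reported growth.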
Sm TGR inh = qHTS Assay for the Inhibitors of Schistosoma Mansoni Peroxiredoxins; purified TGR, DTNB reduction, TNB absorbance 405 nm; Potency, µM (titrated, usually from 114 µM), inactives show at the top dose activity change, negative = inhibition, most hits filed as inhibitors; 360,000 tested, 3% active; AID 485364, 2010; further: potency means the concentration at half of the fitted maximal effect; on the % scale 0 is the no-effect control and ±100 the full control effect; nearly all actives have a fitted effect of over 60% in size
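TGR 20 nM + NADPH 100 uM (dispensed conc.), cpd preinc 15 min RT; start with NADPH (500 uM addition) then DTNB (15 mM addition). Kinetic TNB absorbance, 405 nm filter. Four-parameter Hill fit across titration.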
Pf growth 48h = Primary qHTS for delayed death inhibitors of the malarial parasite plastid, 48 hour incubation. Potency, µM (doses to about 28.7 µM), inactives show at the top dose activity change, negative = inhibition, hits mostly inhibitors. P. falciparum luciferase growth in erythrocytes, 48 h. 310,000 tested, 5.9% active. AID 504832, 2011; further: potency means the concentration at half of the fitted maximal effect; on the % scale 0 is the no-effect control and ±100 the full control effect
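Cell-based growth assay: transgenic P. falciparum expressing firefly luciferase, cultured in red cells within RPMI 1640 containing 0.5% w/v Albumax, 24 mM bicarbonate and gentamycin. A drop in luciferase activity indicates inhibition.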
HCV inhibitor = qHTS Assay for Inhibitors of Hepatitis C Virus (HCV); 340,000 tested, 3.4% active; Potency, µM (top dose mostly 41.8 µM), without a hit: at the top dose activity change, negative = inhibition, most hits filed as inhibitors; Huh7.5.1 HCVcc-Cre infection, luciferase reporter, 44 h; further: potency means the concentration at half of the fitted maximal effect; on the % scale 0 is the no-effect control and ±100 the full control effect
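A cell-based infection assay in which seeded cells (1,000 per well) receive test compound after 4 h, are inoculated with HCVcc-Cre at approximately 0.5 moi, and are incubated 44 h before luminescence detection.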
HCMV inh = qHTS Assay for inhibitors of the human cytomegalovirus (HCMV); HFF cells, HCMV-luciferase reporter, 72 h; stronger effect = lower value; activity change, negative = inhibition, % at 57.5 µM; 410,000 tested, 4.5% active; AID 1259415, 2018; in the data active means activity change below about -60%; inconclusive means no clear call, values can overlap the other calls; inactive means above about -39%; further: on the % scale 0 is the no-effect control and ±100 the full control effect
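HFF cells seeded 16 h at 37C, treated with compounds, infected with luciferase-reporter HCMV at MOI 1 PFU/cell; luciferase read at 72 h post infection, normalized to buffer-only and Salinomycin controls.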
SARS PLpro yeast = qHTS of Yeast-based Assay for SARS-CoV PLP; S. cerevisiae expressing SARS-CoV PLpro, growth rescue; Potency, µM (doses to about 32.9 µM), for the others: at the highest dose activity, positive = growth rescue, most hits filed as activators; 330,000 tested, 0.19% active; AID 485353, 2010; calls by dose curve; further: potency means the concentration at half of the fitted maximal effect; 0% is about no effect; nearly all actives have a fitted effect of over 55% in size
* marks the source's active call; other numbers are inactive results; ? = inconclusive; . = not tested or not shown; ! = a repeat was not active; [ ] = another dose, or the depositor's remark. Unless noted, the call rests on the fitted dose curve; in most records, active means well fitted curve in the direction sought with a large enough effect; inconclusive means small, poorly fitted or top-dose-only effect, or another doubt; inactive means no such curve, though single readings can be large; an effect the other way counts as inactive or inconclusive.

SMILES	Pf growth 96h	Sm TGR inh	Pf growth 48h	HCV inhibitor	HCMV inh	SARS PLpro yeast
O=C(c1ccc(CS(=O)Cc2ccccc2Cl)o1)N1CCN(c2cccc(Cl)c2)CC1 (stereo unspecified)	31%	?	-23%	?	-23	-7%
Cc1ccc(NC(=O)Cn2c(=O)n(CCCC(=O)NCc3ccc4c(c3)OCO4)c(=O)c3ccccc32)cc1	.	5%	.	.	13	.
COc1ccccc1N(CC(=O)N1CCCCCC1)S(=O)(=O)c1ccc(C)cc1	15%	6%	?	-19%	-25	-2%
OCCOCCNc1ncnc2c1cnn2-c1ccccc1	63%	3%	1.3µM*	34%	211	8%
OCCC1CN(CC#Cc2ccccc2)CCN1Cc1ccccc1F (stereo unspecified)	12µM*	20µM*	-11%	20%	-19	5%
NC(=O)c1ccc(SCC(=O)NC2CCCCC2)c([N+](=O)[O-])c1	0%	-5%	-3%	21%	-28	5%
Cc1ccc(Nc2nc(Cl)nc(NC(C)(C)C)n2)cc1	186%	2%	41%	-13%	11	-17%
CCOC(=O)c1c(C)oc2c(F)c(F)c(F)c(F)c2c1=O	14%	32µM*	-13%	10µM*	-104*	-18%
Cc1ccc(S(=O)(=O)N2CCC(C(=O)Nc3ccc(C)c(Cl)c3)CC2)cc1	.	-6%	.	.	20	.
Cc1ccc([C@H]2C(C(=O)O)=CC[C@@H](c3ccc(C)cc3)N2S(=O)(=O)c2ccc(C)cc2)cc1	.	.	.	?	-6	0%
Cc1cc(/C=N/n2cnnc2)c(C)n1-c1ccc(OCc2ccc(F)cc2)cc1	?	3%	-6%	11µM*	-86*	-32%
COC(=O)c1cccc(NC2CC(=O)N(c3ccc(OC)c(OC)c3)C2=O)c1 (stereo unspecified)	.	35µM*	?	1%	2	-6%
C[C@@H]1CN([C@H](C)CO)C(=O)c2cc(Br)cnc2O[C@@H]1CN(C)Cc1ccc(-c2ccccc2)cc1	.	.	.	.	-2	.
Cc1ccc(C)c(S(=O)(=O)N/N=C/c2ccc(N3CCOCC3)cc2)c1	-1%	-24%	2%	18%	0	1%
CC(=O)N1CCc2cc(S(=O)(=O)NCCC(=O)Nc3cc(C)cc(C)c3)ccc21	5.2µM*	-24%	?	23%	16	2%
Cc1csc(NC(=O)CSc2ccc([N+](=O)[O-])cn2)n1	12µM*	-28%	-33%	0%	-3	-3%
Cc1nnc2ccc(N3CCCC3)nn12	.	-9%	3%	9%	11	-9%
OC(c1ccc(Cl)c(Cl)c1)c1ncc(-c2ccccc2F)[nH]1 (stereo unspecified)	.	.	.	.	-16	.
COc1cccc(CN(C)C(=O)c2cccc(NC(=O)CC3SC(N4CCCCC4)=NC3=O)c2)c1OC (stereo unspecified)	9.3µM*	-7%	10µM*	-15%	-24	1%
CC(=O)c1cc(-c2ccccc2)n(CCC(=O)NC(C)c2ccccc2)c1C (stereo unspecified)	.	5%	.	.	?	.
Cc1noc(C)c1S(=O)(=O)NC(=O)C1(C)CCN1C(=O)Cc1ccc(Cl)cc1Cl (stereo unspecified)	.	.	.	.	-27	.
COc1ccc(NC(=O)Cn2cnc3c(oc4nc5c(cc43)COC(C)(C)C5)c2=O)cc1	?	5%	-6%	4%	-11	0%
COc1ccc(-n2c(SC)nc3sc4c(c3c2=O)CCN(C)C4)cc1	7.4µM*	5%	3.7µM*	?	?	2%
C=CCOc1ccc(C(=O)Nc2ccc(OCC)cc2)cc1	4.1µM*	-3%	0%	-17%	-2	0%
COc1ccc(-c2nc(C#N)c(N3CCCCCC3)o2)cc1OC	.	-6%	-17%	10µM*	?	-11%
SMILES	Pf growth 96h	Sm TGR inh	Pf growth 48h	HCV inhibitor	HCMV inh	SARS PLpro yeast
CCN(CC)S(=O)(=O)c1cccc(NC(=O)COc2ccc(F)cc2Br)c1	?	-2%	-14%	11µM*	-6	-7%
O=C(NCCc1ccc(Cl)cc1)C1CCN(c2ncccn2)CC1	27%	.	26%	4%	4	1%
CCCSc1nc2sc3c(c2c(=O)n1-c1ccc(C)c(Cl)c1)CCN(C(C)=O)C3	.	-1%	.	.	1	.
COc1ccccc1NS(=O)(=O)c1cccc(NC(=S)NCCN2CCOCC2)c1	?	2%	2%	-9%	-5	1%
COc1ccc(CNC(=O)C(c2ccc(C)o2)N(Cc2cccs2)C(=O)Cc2cccs2)cc1 (stereo unspecified)	160%	?	15µM*	11µM*	-15	0%
COc1ccc(N(C)S(=O)(=O)c2cccc(C(=O)NCC(c3ccco3)N3CCCC3)c2)cc1 (stereo unspecified)	?	-21%	9.3µM*	?	-33	0%
NS(=O)(=O)c1ccc(S(=O)(=O)N(Cc2ccccc2F)CC2CCCO2)cc1 (stereo unspecified)	13µM*	0%	?	3%	18	-5%
COC(=O)[C@]1(CC(C)C)N[C@H](c2ccc(-c3ccc(Cl)c(Cl)c3)cc2)[C@@H]2C(=O)N(C)C(=O)[C@@H]21	4.7µM*	-20%	7.4µM*	4%	-14	1%
Cc1ccc(S(=O)(=O)Nc2ccc3c(c2)CCCN3C(=O)c2cccs2)cc1	.	-2%	.	.	-34	.
COC(=O)C1(CC2CC(c3ccc(Cl)cc3)=NO2)CCN(C(=O)OC(C)(C)C)CC1 (stereo unspecified)	?	-14%	?	-4%	21	6%
O=C(NC1(C(F)(F)F)N=C(c2ccccc2)N(C2CCCCC2)C1=O)c1ccc(F)cc1 (stereo unspecified)	.	4%	.	.	-30	.
Cc1[nH]n(C(N)=S)c(=O)c1N=Nc1ccc(Br)cc1	21%	-5%	2%	-14%	67	-3%
O=c1cc(CN2CCN(Cc3ccccc3)CC2)c2ccc(O)c(O)c2o1	?	?	.	?	9	7%
CN1CCc2cc3c(c4c2[C@H]1[C@H](O)c1ccccc1-4)OCO3	?	-8%	1.7µM*	-3%[8.37 µM]	-71*	-14%
OC(COCCOc1ccc(Br)cc1)CN1CCN(Cc2ccccc2)CC1 (stereo unspecified)	?	1%	-14%	?	-101*	4%
CCC(c1nnnn1Cc1ccc2c(c1)OCO2)N1CCN(c2ccccc2)CC1 (stereo unspecified)	21%	7%	12µM*	2%	-8	-7%
Cc1ccc(C(C)C)cc1OCC(=O)Nc1ccc(N2CCCCC2)cc1	?	-17%	?	?	-17	1%
O=S(=O)(NC1c2cccc3cccc(c23)C1Sc1ncccn1)c1ccccc1 (stereo unspecified)	?	7%	?	?	-35	-36%
CC(C)c1ccc(NC2=CC(=O)CC(C)(C)C2)cc1	4.7µM*	6%	-25%	?	-27	0%
N/C(=N\N=Cc1ccc2c(c1)OCO2)NN=Cc1ccc2c(c1)OCO2	.	.	.	-26%	-73*	.
